Source: PubChem BioAssay (NCI)
This is part of a sample that, as a whole, favours compounds with a hit. Of some 83,000 tested, about 20% had one in any assay.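 A percent growth of 40 corresponds to 60% growth inhibition; 0 means no net growth; -100 means all cells died. Active threshold: below 10.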 A number with no mark means an inactive call. Active and inactive are the calls of the source.

Test system: HOP-92 NSCLC
Assay: NCI-60 one-dose screen, 48 h (100 = growth as untreated, 0 = no growth, -100 = all killed)
Conditions: 10 µM unless noted
Procedure: Growth inhibition of the HOP-92 human Non-Small Cell Lung tumor cell line is measured as a screen for anti-cancer activity. Cells are grown in 96 well plates and exposed to the test compound for 48 hours. Compounds are tested at a single concentration, which is 10^-5 M for most compounds. The reported endpoint is percent growth (GI% or GIPRCNT), where numbers from 0 - 100% represent growth inhibition, and numbers from -100% - 0 represent cell death. For example, a value of 40 represents 60% growth inhibition. A value of 0 means no net growth occurred over the course of the experiment. A value of -40 indicates 40% of cells at the beginning of the experiment died by the end of the experiment. A value of -100 means all cells are dead at the end of the experiment.
NCI-60 Human Tumor Cell Lines Screen was performed using the standard one-dose NCI protocol, which is described in more detail at https://dtp.cancer.gov/discovery_development/nci-60/default.htm.
Compounds with GIPRCNT values below 10 were considered active. Activity score was based on GIPRCNT using the following formula: […]
Score is 0 for GIPRCNT values of 100 or above, 50 for GIPRCNT values of 0, and 100 for GIPRCNT values of -100.

Row | SMILES | growth
1 | CCCCCCN1C=C/C(=C\C(=O)n2ccc3ccccc32)c2ccccc21 | 82.6%
2 | COc1ccc(C(=O)c2c(N)c(C#N)cn2-c2ccc(Cl)cc2Cl)cc1 | 101%
3 | Cc1ccc2c(n1)C(=O)C(Cl)=C(Nc1cccc(C)c1C)C2=O | -1.44% (active)
4 | CSc1ccc(C(=NNS(=O)(=O)c2ccc(C)cc2)c2ccc(Cl)cc2)cc1 | 86.9%
5 | CC(=C(c1ccc(OCCN(C)C)cc1)c1ccc(OCCN(C)C)cc1)c1ccc(Cl)cc1 | -9.45% (active)
6 | COc1cc2cc(Oc3ccc(NC(=O)c4cc(C(F)(F)F)cc(C(F)(F)F)c4)cc3)c(C)nc2cc1OCCN1CCOCC1 | 44.8%
7 | CN(C)c1ccc(-c2cc(-c3c[nH]c4ccccc34)nc(N)c2C#N)cc1 | 27.5%
8 | C=C1CCc2nc(SCC(=O)O)ccc2N1 | 120%
9 | CC(=O)Nc1ccccc1-c1nc2ccccc2s1 | 96.6%
10 | CNCCN(C)c1ccc(Nc2cc(NC3CC3)n3ncc(C#N)c3n2)cc1NC(C)=O | -9.1% (active)
11 | C=C(C)[C@@H]1CC[C@]2(C(=O)O)CC[C@]3(C)[C@H](CC[C@@H]4[C@@]5(C)C/C(=C/c6ccccn6)C(=O)C(C)(C)[C@@H]5CC[C@]43C)[C@@H]12 | 34.7%
12 | NCCNC(=O)c1cccc(COc2ccccc2NC(=O)c2cc(Br)c(Br)[nH]2)c1 | 107%
13 | COc1cccc2c1C=CC1(O2)Oc2cccc(OC)c2C=C1C (stereo not given) | -5.13% (active)
14 | CC(C)[C@H]1c2[nH]c3ccccc3c2C[C@H]2C(=O)N(CCCCCCC(=O)NO)CC(=O)N12 | 74.9%
15 | CC(=O)Nc1cc(N2CCOCC2)c2nc(NC(=O)c3[nH]c(C)c(Cl)c3Cl)sc2c1 | 119%
16 | COC(=O)c1ccc(NC2=C(Cl)C(=O)C(C)=C(C)C2=O)cc1 | 64.9%
17 | O=C(CSc1nc2ccccc2c(=O)n1-c1ccc(S(=O)(=O)Nc2ccc(Cl)nn2)cc1)Nc1ccc(S(=O)(=O)Nc2ccc(Cl)nn2)cc1 | 107%
18 | C#Cc1cc(C(=O)Nc2ccc(CNCCN3CCOCC3)c(C(F)(F)F)c2)ccc1C | 68.7%
19 | N#C/C(=C\c1ccc(-c2ccc(Cl)cc2)o1)C(=O)Nc1ncc(Cc2ccc(Br)cc2)s1 | 8.49% (active)
20 | Cn1cc(-c2nnc(N)nc2-c2c[nH]c3ccc(Br)cc23)c2cc(Br)ccc21 | 111%

Row | SMILES | growth
21 | Brc1cc(-c2cc(-c3ccc4c(c3)OCCO4)[nH]n2)cs1 | 65.2%
22 | O=C(CCCCCC/C=C\c1csc(Br)n1)NO | 102%
23 | CCOC(=O)c1ccccc1NC1=C(Cl)C(=O)c2nc(C)ccc2C1=O | 118%
24 | O=C(NCCNc1cc(-c2cn(-c3ccccc3)nc2-c2cccc(O)c2)ccn1)Nc1cc(C(F)(F)F)cc(C(F)(F)F)c1 | 89.6%
25 | C#CCn1cc(/C=N/Nc2nc(-c3ccc(Br)cc3)cs2)c2ccccc21 | 88.9%
26 | Cc1ccc(N2CCN(C3=C(Cl)C(=O)c4ncccc4C3=O)CC2)cc1 | 84.4%
27 | C#C[C@]1(O)CC[C@H]2[C@@H]3CC=C4c5sc(NCc6ccccc6)nc5CC[C@]4(C)[C@H]3CC[C@@]21C | 23.1%
28 | CC(=O)C1=C(C)NC(NNc2ccccc2)=NC1c1ccc([N+](=O)[O-])cc1 (stereo not given) | 99.7%
29 | Cn1cc(-c2cc3ncnc(Nc4ccc(NC(=O)Nc5cc(C(C)(C)C)on5)cc4)c3s2)cn1 | 22.5%
30 | Cc1ccc2c(n1)C(=O)C(Cl)=C(Nc1cc(C(F)(F)F)cc(C(F)(F)F)c1)C2=O | 92.4%
31 | CC(Nc1c(C#N)cnc2ccc(-c3cncc(-c4n[nH]c(=O)o4)c3)cc12)c1ccccc1 (stereo not given) | -20.9% (active)
32 | O=C(O)CC1CCN(c2ccc3nnc(Cl)n3n2)CC1 | 96.2%
33 | C#C[C@]1(O)CC[C@H]2[C@@H]3CC=C4c5sc(Nc6ccc(C)cn6)nc5CC[C@]4(C)[C@H]3CC[C@@]21C | -1.7% (active)
34 | CC(C)Sc1nc(-c2ccccc2)c(C#N)c(N2CCOCC2)n1 | 73.2%
35 | COC(=O)c1ccc(NC2=C(Cl)C(=O)c3nc(C)ccc3C2=O)cc1 | 142%
36 | O=c1c2cc(-c3ccc(F)cc3F)ccc2n(O)c(=O)n1-c1cccc(C(F)(F)F)c1 | -30% (active)
37 | Cc1ncn(-c2ccc(/C=N/Nc3ccnc4cc(Cl)ccc34)cc2)c1C | -28.2% (active)
38 | CNc1sc(S(=O)(=O)NC)nc1S(=O)(=O)c1ccc(C)cc1 | 84.9%
39 | O=C1[C@@H]2Cc3c([nH]c4ccccc34)[C@@H](c3ccc(Cl)cc3)N2C(=O)CN1C1CCN(Cc2c(F)cccc2F)CC1 | -0.363% (active)
40 | O=C(CCCCCCNC(=O)C(O)(O)C(F)(F)F)Nc1nc2ccccc2s1 | -5.22% (active)
